Assay results published in PubChem BioAssay (NCATS).
Records with an inconclusive call do not appear. Entries that show only a call come without a potency. The source made the active and inactive calls. Calls follow the shape of the dose curve; as a rule, active = well fitted inhibition curve with a large enough effect; inconclusive = small, poorly fitted or top-dose-only effect; inactive = no such curve, though single readings can be large or run the other way.

The molecules below were run on Zika virus NS2B-NS3 protease (linked construct) (assay: Primary screen NINDS Rhodamine qHTS for Zika virus inhibitors (AID 1347160; also: nearly all actives have a fitted effect of over 55% in size)). Settings: purified NS2B-NS3 protease, Rhodamine110 substrate fluorescence; series mostly up to 57.1 µM.
How it was run: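 Each compound, titrated, sat 15 min with 25 nM linked protease before 1.5 microM Rhodamine110 substrate went in. Fluorescence gain over the next 15 min, in pH 8.0 Tris with Tween 20, gave Hill-fitted curves.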
Potency is read from the fitted curve at half-maximal effect.

SMILES	Potency
C/C=C(/C)C(=O)O[C@@H]1C[C@@H](OC(=O)CC(C)C)C2(C)C3C(=O)C=C(C)C2C3C1(C)C (stereo partly specified)	inactive
Cc1nc(N2CCN(C(=O)c3ccco3)CC2)c2c3c(sc2n1)CCCC3	inactive
O=C(NCCN1CCC(n2c(=O)[nH]c3ccccc32)CC1)c1cc2cc(F)ccc2[nH]1	inactive
CC(=O)O[C@@H]1CC2C(C)(C)C(=O)C=C[C@]2(C)C2CC[C@@]3(C)[C@H](c4ccoc4)OC(=O)[C@H]4O[C@]43[C@@]21C (stereo partly specified)	inactive
Cc1sc2c(c1C)C(c1ccc(Cl)cc1)=N[C@H](CC(=O)NCCCCNC(=O)COc1cccc3c1C(=O)N([C@H]1CCC(=O)NC1=O)C3=O)c1nnc(C)n1-2	inactive
CCC(CC)(NC(=O)C(C)C)C(=O)N[C@@H](CCCN=C(N)N)C(=O)NC1(C(=O)NC(c2ccc(F)cc2)c2ccc(F)cc2)CCCC1	inactive
CN(C)C(=O)COC(=O)c1cc(-c2ccc(C3CCNCC3)cc2)c2ccc(-c3ccc(C(F)(F)F)cc3)cc2c1	inactive
COc1ccc(CCO[C@@H]2O[C@H](CO[C@H]3OC[C@](O)(CO)[C@H]3O)[C@@H](OC(=O)/C=C/c3ccc(O)c(O)c3)[C@H](O[C@@H]3O[C@@H](C)[C@H](O)[C@@H](O)[C@H]3O)[C@H]2O)cc1OC	inactive
CC1=C(c2ccc(NC(=O)c3c(F)cccc3F)cc2)CN(c2nccs2)CC1	inactive
C=C1C(=O)OC2/C=C(/C)C3=CC(=O)C(C)(CC(OC(=O)/C(C)=C/COC(C)=O)C12)O3 (stereo unspecified)	inactive
CC(C)C[C@@H](N)C(=O)N[C@H]1C(=O)N[C@@H](CC(N)=O)C(=O)N[C@H]2C(=O)N[C@H]3C(=O)N[C@H](C(=O)N[C@H](C(=O)O)c4cc(O)cc(O)c4-c4cc3ccc4O)[C@H](O)c3ccc(c(Cl)c3)Oc3cc2cc(c3O[C@@H]2O[C@H](CO)[C@@H](O)[C@H](O)[C@H]2O[C@H]2C[C@](C)(N)[C@H](O)[C@H](C)O2)Oc2ccc(cc2Cl)[C@H]1O	inactive
CN(C)CCOC(C)(c1ccccc1)c1ccc(Cl)cc1 (stereo unspecified)	inactive
COc1cc(/C=C2\CC[C@H]3COC[C@@H](c4cc(F)c(F)c(F)c4)N3C2=O)ccc1-n1cnc(C)c1	inactive
Cc1cc2ncc(C(=O)NCC(C)(C)NCC(=O)N3CCC[C@H]3C#N)cn2n1	inactive
O=C(NCc1ccc(OC(F)(F)F)cc1)C1c2c(F)cccc2C(=O)N1CCc1ccccn1 (stereo unspecified)	inactive
COC(=O)C1=COC(O[C@@H]2O[C@H](CO[C@@H]3O[C@H](COC(=O)/C=C\c4ccc(O)cc4)[C@@H](O)[C@H](O)[C@H]3O)[C@@H](O)[C@H](O)[C@H]2O)C2C(CO)=CCC12 (stereo partly specified)	inactive

SMILES	Potency
CCS(=O)c1nc(-c2cccc(OCc3ccccc3)c2)cc(C(F)(F)F)n1 (stereo unspecified)	inactive
COC(=O)N1CCC(n2ncc3c(N4CCOCC4)nc(-c4ccc(NC(=O)NC5CC5)cc4)nc32)CC1	inactive
CNCCCC1(c2ccccc2)OC(C)(C)c2ccccc21 (stereo unspecified)	inactive
Cc1cccc(N2CCN(C(=O)c3cc(S(=O)(=O)N(C)C)ccc3N3CCCC3)CC2)c1C	inactive
C=C1C(=O)OC[C@@H]1C/C=C(\C)CC1CC(C)C(=O)O1 (stereo partly specified)	15.8 µM (active)
CC12CCC(OC3OC(CO)C(O)C(O)C3OC3OC(CO)C(O)C(O)C3O)CC1CCC1C2CCC2(C)/C(=C3/COC(=O)C3)CCC12O (stereo unspecified)	inactive
CC(=O)OC1[C@H]2[C@@H](C[C@@H](C)[C@@H]3C=CC(=O)[C@@]13C)OC(=O)[C@@H]2C (stereo partly specified)	inactive
C=C1C(=O)OC2C1CCC1(C)C(O)CCC(=C)C21 (stereo unspecified)	inactive
COc1c(C(O)CC(C)C)ccc2c1C(=O)OCc1cc(C)cc(O)c1O2 (stereo unspecified)	inactive
Nc1nc2c(nc(Br)n2[C@@H]2O[C@@H]3COP(=O)(O)O[C@H]3[C@H]2O)c(=O)[nH]1	inactive
C=C1/C(=C/C=C2\CCC[C@]3(C)[C@@H]([C@@H](C)OCCC(O)(CC)CC)CC[C@@H]23)C[C@@H](O)C[C@@H]1O	inactive
C/C=C(\C)C(=O)OC1C(C)C2(O)C(C=C(CO)CC3(O)C(=O)C(C)=CC32)C2C(C)(C)C12OC(C)=O (stereo unspecified)	inactive
CCN(CC)C(=O)c1ccc(Nc2nc(OCC3CCCCC3)c3[nH]cnc3n2)cc1	inactive
COc1cc2ncnc(Nc3cccc(I)c3)c2cc1OC	inactive
COc1cc(-n2cnc3cc(-c4ccc(Cl)cc4)sc3c2=O)ccc1OCCN1CCCC1	inactive
